Among the data in PubChem BioAssay (EPA / NIEHS) are outcome and AC50 values, retold here.

Inconclusive results are not listed. The source made the active and inactive calls. The calls were made as follows: active = hit-call score of the fitted dose curve at least 0.9, where 1 is the maximum; inconclusive = response in the unintended direction; inactive = score below 0.9.

Norway rat Vesicular Monoamine Transporter (VMAT2), neurotransmitter transporter, Slc18a2 (gene 25549), sequence (Q01827 whole entry, looked up): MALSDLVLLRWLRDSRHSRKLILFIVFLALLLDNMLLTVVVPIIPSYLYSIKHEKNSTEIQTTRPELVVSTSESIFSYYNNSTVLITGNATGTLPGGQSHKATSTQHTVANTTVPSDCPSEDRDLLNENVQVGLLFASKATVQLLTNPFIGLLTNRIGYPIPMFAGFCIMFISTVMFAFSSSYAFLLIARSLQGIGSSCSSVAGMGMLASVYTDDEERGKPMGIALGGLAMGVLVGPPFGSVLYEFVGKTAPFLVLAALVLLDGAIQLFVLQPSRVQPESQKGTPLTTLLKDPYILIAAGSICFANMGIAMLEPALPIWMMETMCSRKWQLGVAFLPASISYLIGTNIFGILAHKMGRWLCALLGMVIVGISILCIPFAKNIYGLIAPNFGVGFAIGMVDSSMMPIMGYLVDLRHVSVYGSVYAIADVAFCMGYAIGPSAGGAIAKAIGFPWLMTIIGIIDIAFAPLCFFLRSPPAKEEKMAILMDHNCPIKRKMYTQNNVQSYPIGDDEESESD

One assay deals with rat Corticotropin Releasing Factor Receptor (CRF), Crhr1 (gene 58959) (UniProt P35353). Nature of the assay: NVS_GPCR_rCRF: NovaScreen (NVS) G Protein-Coupled Receptor Assay for rat Corticotropin Releasing Factor Receptor (CRF) (AID 2283300). The procedure, abridged: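 Rat cortical membranes used as receptor source in a radioligand competitive displacement binding assay; scintillation read 2 h after dosing. Primary screen run in duplicate at 25 uM; loss of signal versus DMSO baseline indicates binding.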
rat Corticotropin Releasing Factor Receptor (CRF), Crhr1 (gene 58959), sequence (P35353 whole entry, looked up): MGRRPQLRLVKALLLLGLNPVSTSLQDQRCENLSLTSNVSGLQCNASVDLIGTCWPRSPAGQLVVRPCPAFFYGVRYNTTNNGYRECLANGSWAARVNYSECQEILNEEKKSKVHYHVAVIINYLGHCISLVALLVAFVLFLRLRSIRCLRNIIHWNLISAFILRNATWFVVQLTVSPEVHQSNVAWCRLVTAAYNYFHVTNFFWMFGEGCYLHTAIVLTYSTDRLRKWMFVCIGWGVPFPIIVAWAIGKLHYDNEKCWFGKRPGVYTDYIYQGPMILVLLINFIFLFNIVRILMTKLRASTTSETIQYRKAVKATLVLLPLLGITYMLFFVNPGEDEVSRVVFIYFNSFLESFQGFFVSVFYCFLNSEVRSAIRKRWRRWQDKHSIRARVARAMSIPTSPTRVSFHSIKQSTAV
Take `CCC(C)(C)C1CCC(O)CC1` (stereo not drawn): the outcome was inactive.

In the case of `CCNc1nc(N)nc(Cl)n1`, the outcome was inactive.

Consider `COCCOCCOCCOC`, for which the result was inactive.

With `O=c1[nH]sc2ccccc12`, the AC50 is 17 µM (active).

For the molecule `OCCO`, the molecule was called inactive.

Another assay has as its target Norway rat Vesicular Monoamine Transporter (VMAT2), neurotransmitter transporter, Slc18a2 (gene 25549) (UniProt Q01827). Description: NVS_TR_rVMAT2: NovaScreen (NVS) Transporter Assay for Norway rat Vesicular Monoamine Transporter (VMAT2), neurotransmitter transporter (AID 2283376).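 Also: actives lower the bound radioligand signal below the DMSO level.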 Put shortly:
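Radioligand displacement binding on rat forebrain tissue preparation, filter-based scintillation read-out 1 hour after dosing. Primary screen in duplicate at 25 uM, then concentration series for actives; loss of signal versus DMSO.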
As to `O=C(c1ccccc1)c1ccc(O)cc1O`, the outcome was inactive.

As for `OCC(CO)(CBr)CBr`, the molecule was classed as inactive.

For the molecule `COC(=O)c1ccc(C(=O)OC)cc1`, the molecule was called inactive.
